# Measurements: PubChem BioAssay AID1626 (SRMLSC, 2009)
# The campaign covered roughly 220,000 compounds. About 2,000 (0.91%) were called active. Another 2% or so got no clear call; they are omitted. No stated cut-off is given here; in the data, inconclusive means inhibition above about 80% without an active follow-up result; inactive means below that; test concentration not stated here. A selection follows. Results with a measured potency or affinity are listed apart.
# Assay: M. tuberculosis H37Rv growth inhibitors, H37Rv strain (AID 1626);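 further: bacteria incubated seven days before Alamar blue readout; 0% = bacteria only wells and 100% = bacteria with antibiotic wells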
# Conditions: hits give high values, concentration not given here
row,Compound,inhibition
1,CN(C)S(=O)(=O)c1cccc(C(=O)OCC(=O)NC2CCCc3ccccc32)c1 (configuration not stated),2.51% (inactive)
2,O=C(CSc1nc2ccccc2c(=O)n1-c1ccccc1)N1CCC1,-2.38% (inactive)
3,O=C(Nc1ccc(F)cc1)c1ccccc1Oc1ccc(C(F)(F)F)cc1[N+](=O)[O-],-1.92% (inactive)
4,Cc1ccc(Oc2ccc(C(F)(F)F)cc2[N+](=O)[O-])c([N+](=O)[O-])n1,3.08% (inactive)
5,OCCC1CN(Cc2cnc(-c3ccccc3)s2)CCN1C1CCCCC1 (configuration not stated),2.22% (inactive)
6,Cc1cccc(N=C2NN=C(c3ccc4c(c3)OCCO4)CS2)c1,6.79% (inactive)
7,Cc1ccc(C2=NNC(=Nc3ccc(F)cc3)SC2)cc1,5.11% (inactive)
8,Cc1cc(C2=NNC(=Nc3ccccc3)SC2)c(C)n1C,0.04% (inactive)
9,COCCn1c(C)cc(C2=NNC(=Nc3ccc(OC)cc3)SC2)c1C,-6.04% (inactive)
10,Fc1ccc(N=C2NN=C(c3cc(F)ccc3F)CS2)cc1,9.64% (inactive)
11,COc1ccc(N=C2NN=C(c3ccc4c(c3)OCCO4)CS2)cc1,-3.14% (inactive)
12,O=C(CCC1CCCCC1)NNC(=O)c1cnccn1,22.5% (inactive)
13,CCCS(=O)(=O)c1csc(C(=O)OC)c1N,-5.25% (inactive)
14,CS(=O)(=O)c1ccc(C(=O)OCC(=O)NC2CCS(=O)(=O)C2)cc1[N+](=O)[O-] (configuration not stated),2.59% (inactive)
15,CC(C)c1ccc(/C=N/NC(=O)c2nnn(-c3nonc3N)c2CSC2=NCCS2)cc1,-0.79% (inactive)
16,COc1cc(C(=O)N2CCN(S(=O)(=O)c3ccc(F)cc3)CC2)cc(OC)c1OC,-4.16% (inactive)
17,CCOC(=O)N1C2=NC(C(=O)OC)=C(C(=O)OC)[C@@H]3N(C)c4ccc(OC)cc4[C@]23C[C@H]1C(=O)OC,5.46% (inactive)
18,CN1CCc2ccccc2CC1=O,1.98% (inactive)
19,N#CC1=C2SCC(O)(c3ccccc3)N2C(=O)CC1c1cccs1 (configuration not stated),3.45% (inactive)
20,N#CC1=C2SCC(O)(c3ccccc3)N2C(=O)CC1c1ccccc1 (configuration not stated),-11.4% (inactive)
21,COC(=O)CSc1nnc(CNC(=O)c2ccccc2F)n1-c1ccccc1,-1.52% (inactive)
22,Cc1cccc(N2CCN(C(=O)c3cc(C)oc3C)CC2C)c1 (configuration not stated),4.99% (inactive)
23,Cc1cccc(N2CCN(C(=O)c3ccncc3)CC2C)c1 (configuration not stated),-7.46% (inactive)

row,Compound,inhibition
1,Cc1cc(C)cc(NC(=S)/C(=C(\[O-])c2ccc(Cl)cc2Cl)[n+]2ccccc2)c1,6.94% (inactive)
2,Cc1ccc(S(=O)(=O)N2CCCN(S(=O)(=O)c3ccc4c(c3)OCCO4)CC2)cc1,8.01% (inactive)
3,O=C1c2ccccc2S(=O)(=O)c2cc(C(=O)N(c3ccccn3)c3ccccn3)ccc21,-6.02% (inactive)
4,Clc1ccccc1-c1nnc2sc(C3COc4ccccc4O3)nn12 (configuration not stated),3.12% (inactive)
5,Fc1ccc(-c2nnc3sc(C4COc5ccccc5O4)nn23)cc1 (configuration not stated),20.6% (inactive)
6,O=C(NNc1c(Cl)cccc1Cl)C1CCC1,-0.74% (inactive)
7,Cc1cc(N2CCN(C)CC2)nc2ccc(NC(=S)NCCCN3CCN(C)CC3)cc12,1.11% (inactive)
8,CCCCCOc1ccc(/C=c2\sc3nc(=O)c(-c4ccccc4)nn3c2=O)cc1OC,-2.22% (inactive)
9,Cc1ccccc1NC(=O)/C=C/c1cccc(C(F)(F)F)c1,3.62% (inactive)
10,CCc1ccc(NC(=O)C[n+]2cc(-c3ccc(C)cc3)n3c2CCC3)cc1,0.48% (inactive)
11,O=C(C[n+]1cc(-c2ccc(F)cc2)n2c1CCC2)Nc1nc(-c2ccccc2)cs1,78.7% (inactive)
12,Cc1ccc(NC(=O)C[n+]2cc(-c3ccccc3)n3c2CCC3)cc1,-1.61% (inactive)
13,Cn1c(NC(=O)C[n+]2cc(-c3ccc(F)cc3)n3c2CCC3)cc(=O)n(C)c1=O,-5.35% (inactive)
14,Cc1ccc(-c2c[n+](CC(=O)Nc3ccccc3C)c3n2CCC3)cc1,5.29% (inactive)
15,Cc1ccc(-c2c[n+](CC(=O)Nc3ccc(C)cc3C)c3n2CCC3)cc1,2.12% (inactive)
16,CCCCC(=O)OCC(=O)Nc1ccc(C)c(F)c1,9.33% (inactive)
17,Cc1ccc(NC(=S)N(Cc2cccs2)Cc2cc3cc(C)cc(C)c3[nH]c2=O)cc1,-1.91% (inactive)
18,Fc1ccccc1CN1CCCN(C(=S)Nc2cccc(Cl)c2)C1,-6.44% (inactive)
19,c1ccc(-c2nnc(N3CCOCC3)nc2-c2ccccc2)cc1,4.29% (inactive)
20,C=CCn1c(=NC(=O)c2cc(Cl)sc2Cl)sc2cc(S(N)(=O)=O)ccc21,52.4% (inactive)
21,COCCn1c(=NC(=O)c2cc(Cl)sc2Cl)sc2cc(S(N)(=O)=O)ccc21,17.1% (inactive)
22,COc1ccc(Nc2nnc(C)c(=O)[nH]2)c(OC)c1,0% (inactive)
23,CCn1cc(C(=O)O)c(=O)c2cc(F)c(N3CCN(C(=S)NC(=O)c4ccccc4F)CC3)cc21,62.5% (inactive)

row,Compound,inhibition
1,CCn1cc(C(=O)NCc2ccco2)c(=O)c2cc(F)c(N3CCN(C(=O)c4ccco4)CC3)cc21,71.1% (inactive)
2,CCCCCCC(=O)N1CCN(c2cc3c(cc2F)c(=O)c(C(=O)O)cn3CC)CC1,0.13% (inactive)
3,CCn1cc(C(=O)O)c(=O)c2cc(F)c(N3CCN(S(=O)(=O)c4ccc(Br)cc4)CC3)cc21,13.5% (inactive)
4,CCn1cc(C(=O)NCc2ccncc2)c(=O)c2cc(F)c(N3CCN(C(=O)c4ccco4)CC3)cc21,10.2% (inactive)
5,CCn1cc(C(=O)O)c(=O)c2cc(F)c(N3CCN(C(=S)NC(=O)c4ccccc4Cl)CC3)cc21,29.7% (inactive)
6,CCn1cc(C(=O)O)c(=O)c2cc(F)c(N3CCN(C(=S)NC(=O)c4ccccc4)CC3)cc21,30.7% (inactive)
7,CCn1cc(C(=O)O)c(=O)c2cc(F)c(N3CCN(C(=O)Nc4ccccc4)CC3)cc21,74.6% (inactive)
8,CCN1C(=O)N[C@@H](c2ccccc2)[C@@H](C(=O)OC)[C@H]1C,-12.7% (inactive)
9,CC(=O)OCCNc1nc(-c2ccccc2)nc2ccccc12,-5.25% (inactive)
10,CCCN(Cc1ccccc1)C(=S)Nc1cccc(C)c1C,3.47% (inactive)
11,CCC(C)C(=O)Nc1cccc(SC)c1 (configuration not stated),0.86% (inactive)
12,COc1cc2[nH]c(=S)nc(NC3CCCC3)c2cc1OC,0.6% (inactive)
13,CCN(CC)NC(=O)Nc1ccccc1,-12% (inactive)
14,CCOc1ccc(NC(=O)CSc2nnc(Cc3cccn3C)n2-c2ccc(F)cc2)cc1,-6.5% (inactive)
15,Nc1ncnc2c1ncn2[C@@H]1O[C@H](CO)[C@@H](O)[C@@H]1O,-0.73% (inactive)
16,Nc1ncnc2c1ncn2[C@@H]1O[C@H](CO)[C@@H](O)[C@H]1O,-2.69% (inactive)
17,Nc1ncnc2c1ncn2C1OC(CO)C(O)C1O (configuration not stated),-1.34% (inactive)
18,Nc1nc(F)nc2c1ncn2[C@@H]1O[C@H](CO)[C@@H](O)[C@@H]1O,72.3% (inactive)
19,CC(=O)Oc1ccc(N2C(=O)C3C(C2=O)C(C(=O)c2ccc(Cl)cc2)N2CCCC32)cc1 (configuration not stated),-5.33% (inactive)
20,CCOC(=O)/C=C1\SCC(=O)N1CC(=O)NC12CC3CC(CC(C3)C1)C2,6.97% (inactive)
21,CN(C)/C=C1\C(=O)N(c2ccc(Cl)cc2)CS1(=O)=O,-3.16% (inactive)
22,CC1CCN(c2c(NCC3CCC(C(=O)NCCc4ccc(Cl)cc4)CC3)c(=O)c2=O)CC1 (configuration not stated),11.6% (inactive)
23,O=C(C1CCC(CNc2c(N3CCCCC3)c(=O)c2=O)CC1)N1CCCC1 (configuration not stated),-3.71% (inactive)

row,Compound,inhibition
1,CC1CCN(c2c(NCC3CCC(C(=O)N4CCCC(C)C4)CC3)c(=O)c2=O)CC1 (configuration not stated),-5.27% (inactive)
2,O=C(NCc1ccc(Cl)cc1)C1CCC(CNc2c(N3CCCCC3)c(=O)c2=O)CC1 (configuration not stated),5.8% (inactive)
3,CCNC(=O)CC1C(=O)N(CC)C(=S)N1NC(=O)c1ccccc1 (configuration not stated),-3.85% (inactive)
4,CCCCOc1ccc(C(NC(=O)OCC)NC(=O)OCC)cc1,5.59% (inactive)
5,CC(C)OC(=O)CN1C(=O)C(C)(C)Oc2ccc(C(=O)NC3CC3)cc21,-5.84% (inactive)
6,COC(=O)c1ccc(-n2c(C)cc(C(=O)CCl)c2C)cc1,53.5% (inactive)
7,Cc1cc(C(=O)COc2ccccc2C(N)=O)c(C)n1C,0.29% (inactive)
8,Cc1cc(C(=O)CSc2ncccn2)c(C)n1Cc1ccco1,6.3% (inactive)
9,Cc1cc(C(=O)COc2ccccc2C(N)=O)c(C)n1CC1CCCO1 (configuration not stated),1.33% (inactive)
10,Cc1cc(C(=O)CCl)c(C)n1CCc1ccccc1,66.4% (inactive)
11,Cc1cc(C(=O)C(C)Cl)c(C)n1Cc1ccco1 (configuration not stated),0.64% (inactive)
12,COc1ccc(C(=O)c2ccc(OC)cc2OC)cc1,0.13% (inactive)
13,Cc1ccc(N=CC=C2OC(C)(C)C(C)(C)O2)c(C)c1,-2.12% (inactive)
14,CC(=O)C1=C(O)C(=O)N(CCc2c[nH]c3ccccc23)C1c1cccc(O)c1 (configuration not stated),1.15% (inactive)
15,CC(C)=CC(=O)Nc1ccc2c(c1)OCO2,-4.24% (inactive)
16,CS(=O)(=O)N(CC(=O)Nc1cccc([N+](=O)[O-])c1)c1ccccc1,-4.25% (inactive)
17,Cn1c(=O)n(Cc2ccccc2)c2ccccc21,-7.14% (inactive)
18,COc1ccccc1-c1nnc(Nc2nc3c(OC)cccc3s2)o1,8.74% (inactive)
19,COc1cccc2sc(Nc3nnc(-c4ccccc4Cl)o3)nc12,52.8% (inactive)
20,COc1ccc(-c2nnc(Nc3nc4c(OC)cccc4s3)o2)c(OC)c1,3.73% (inactive)
21,NNc1nc2c(F)cccc2s1,8.41% (inactive)
22,Fc1cccc2sc(Nc3nc4c(F)cccc4s3)nc12,43% (inactive)
23,COc1cccc2sc(Nc3nnc(-c4cccs4)o3)nc12,-3.65% (inactive)
